# Tau ThT inhib: inhibitors of human tau fibril formation, thioflavin T binding; P10636; recombinant tau K18 P301L, heparin-induced fibrillization, ThT fluorescence; Potency, µM (highest dose often 57.4 µM), without a hit: at the highest dose activity, negative = inhibition, most hits filed as inhibitors; 2.1% of 270,000 active; note: potency is the fitted concentration of half-maximal effect; nearly all actives have a fitted effect of over 55% in size
# Target sequence (P10636 561-689 P618L limits assumed): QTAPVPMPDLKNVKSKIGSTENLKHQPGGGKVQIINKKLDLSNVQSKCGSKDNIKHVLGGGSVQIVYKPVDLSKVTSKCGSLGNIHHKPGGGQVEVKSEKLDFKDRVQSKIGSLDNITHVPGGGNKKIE
#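 ThT emission at 510 nm, taken 1 hr after adding 30 uM dye, quantifies aggregates formed when 20 uM heparin acts on human tau K18 P301L for 6 hr at 37 C.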
# Tau fibril FP: inhibitors of human tau fibril formation; P10636; 0.39% of 280,000 active; K18 P301L tau heparin fibrillization, Alexa594 FP, 6 h; Potency, µM (highest dose often 57.7 µM), for inactives: at the top dose activity, negative = inhibition, most hits filed as inhibitors; note: potency is the fitted concentration of half-maximal effect; nearly all actives have a fitted effect of over 55% in size
#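 Compound effects on tau fibrillization are measured by Alexa 594 fluorescence polarization (ex 555, em 632 nm). K18 P301L tau is used at 15 uM with 0.24 uM labeled tracer, and 20 uM heparin induces aggregation over 6 hr at 37 C.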
# Tau fluor counter: counter-screen for tau fibril formation inhibitors. 0.93% of 280,000 active. tau K18 P301L Alexa594 fluorescence, heparin fibrillization. Potency, µM (titrated, usually from 57.7 µM), without a hit: at the highest dose activity change, negative = decrease; note: potency is the fitted concentration of half-maximal effect; nearly all actives have a fitted effect of over 55% in size
#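 Human tau K18 P301L (15 uM unlabeled, 0.24 uM Alexa 594-labeled) in 100 mM sodium acetate pH 7 with 20 uM heparin, 6 hr at 37 C. ThT 30 uM added, 1 hr ambient; Alexa 594 FP and total fluorescence read at 555/632 nm.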
# Sfp inh: blocks B. subtilis Sfp PPTase activity; Q9F4F7; Biochemical Sfp PPTase activity, qHTS; Potency, µM, without a hit: largest response in the series, negative = inhibition, hits mostly inhibitors; 3.5% of 310,000 active;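 note: the enzyme is Sfp with the accession as filed and its product quenches rhodamine fluorescence; potency is the fitted concentration of half-maximal effect; 0% = enzyme reaction without inhibitor and -100% = no enzyme wells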
#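 Buffer: 50 mM Hepes-Na pH 7.6, 10 mM MgCl2, 0.01% Nonidet P-40, 0.01% BSA. Enzyme 15 nM, pre-exposed to compound 15 min; substrates then added and fluorescence change tracked over 30 min.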
# FBPA coupling cs: counter-screen for Giardia aldolase inhibitors: coupling enzyme system. AID 2472. activity change, negative = inhibition, % at 58.2 µM, hits read low. 0.67% of 290,000 active. coupling enzyme system counterscreen, AmpLite Red fluorescence; in the data active = activity change below about -30%
#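 Counterscreen of the coupled detection system alone, without aldolase: glyceraldehyde-3-phosphate coupling enzymes plus AmpLite Red readout. Compounds at 57.5 uM final, 10 min RT preincubation, 20 min RT reaction, fluorescence 525/598 nm.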
# Numbers without * were called inactive; ? = inconclusive; / = no result shown; [ ] = remark or other dose. The list is not random: actives were taken first. Their share in the collection is about 5.2%. Unless noted, calls come from the whole dose curve; as a rule, active = well fitted curve in the direction sought with a large enough effect; inconclusive = small, poorly fitted or top-dose-only effect, or another doubt; inactive = no such curve, though single readings can be large; an effect the other way counts as inactive or inconclusive. Unless noted, % is set by controls: 0 for no effect and ±100 for the full control effect.
SMILES,Tau ThT inhib,Tau fibril FP,Tau fluor counter,Sfp inh,FBPA coupling cs
COc1ccc(OC)c(-n2c(O)c(/C=C3\C=Nc4ccccc43)c(=O)[nH]c2=O)c1,/,/,/,50.1µM*,-1.1
Cc1c(CCC(=O)N2CCCCC2)c(=O)oc2cc3occ(C(C)(C)C)c3cc12,?,13.8%,-7.9%,/,/
CN(C)c1ccc(/C=C/[N+](=O)[O-])cc1,10µM*,-1.1%,?,-8.7%,0.1
Cc1c(OC(=O)N(C)C)ccc2c1O/C(=C\c1ccco1)C2=O,/,/,/,79.4µM*,-1.8
C[C@]12CC[C@H]3[C@@H](CCC4=CC(=O)CC[C@@H]43)[C@@H]1CC[C@@H]2O,-7.0%,1.3%,-6.9%,-0.9%,1.7
Clc1c(Cl)c(Cl)c(Cl)c(Cl)c1Cl,/,/,/,9.8%,-0.5
COc1ccc(-n2c(=S)[nH]c3c(sc(=S)n3-c3ccccc3)c2=O)c(OC)c1,31.6µM*,?,-18.4%,14.1µM*,0.6
O=c1[nH]c(=S)n(C2CC2)c(O)c1C=Nc1ccc2c(c1)OCO2,/,-9.4%,?,56.2µM*,-15.9
Cc1cc2c(cc(C(=O)N3CCC(C(=O)NC4CCCC4)CC3)n2Cc2c(F)cccc2Cl)o1,?,4.0%,-9.6%,50.1µM*,2.3
CN1CSC(=S)N(C)C1,-9.2%,-9.4%,-6.2%,44.7µM*,0.7
CC(C)C(C)/C=C/C(C)C1CCC2C3=CC=C4CC(O)CCC4(C)C3CCC21C (centres undefined),?,2.4%,-21.4%,-3.9%,-2.3
Cc1cc(/C=C2\C(=O)NC(=O)N(c3ccc(F)cc3)C2=O)c(C)n1-c1ccc(C(=O)O)cc1,?,-13.5%,-19.6%,-26.8%,6.0
O=C1CC(N2CCC(n3c(=O)[nH]c4ccccc43)CC2)C(=O)N1c1ccc(F)cc1 (centres undefined),-12.0%,-2.6%,-1.2%,12.5%,-0.9
O=C(O)CNC(=O)[C@@H](CS)Cc1ccccc1,/,/,/,35.5µM*,4.5
Nc1ncnc2c1ncn2[C@@H]1O[C@H](COP(=O)(O)CP(=O)(O)OP(=O)(O)O)[C@@H](O)[C@H]1O,6.3%,-5.1%,-3.5%,56.2µM*,/
COCC(=O)N1CCC2(CCCN(Cc3ccncc3)C2)CC1,/,/,/,-4.0%,-1.4
CCCCCCCCCC[n+]1cccc([C@@H]2CCCN2C)c1,/,/,/,56.2µM*,-2.5
CC1(C)CC(=O)C(C2(O)C(=O)NC(=O)NC2=O)=C(O)C1,6.31µM*,?,-18.0%,-17.3%,-13.8
N#CC1=C(N)Oc2n[nH]c(-c3cccs3)c2C1c1ccco1 (centres undefined),15.8µM*,?,?,?,-31.0*
Cc1ccc(S(=O)(=O)Oc2ccccc2C=C2C(=O)N(C)C(=O)N(C)C2=O)cc1,/,/,/,79.4µM*,-1.7
CCOc1ccc(-c2nc3ccc(-c4nc5ccc(N6CCN(C)CC6)cc5[nH]4)cc3[nH]2)cc1,2.82µM*,5.7%,?,?,-2.4
Cn1c(=O)oc2cc(S(=O)(=O)NCc3cccnc3)ccc21,/,5.0%,-2.7%,79.4µM*,1.9
Cc1ccc(N2C(=O)NC(=O)/C(=C\c3ccoc3)C2=O)cc1,?,-5.1%,-5.7%,?,3.1
COc1cc(O)c(C(=O)O)c(-c2cc(O)c(O)cc2C)c1,25.1µM*,?,?,2.1%,3.4
COc1ccc(C2=C(C(C)=O)Sc3nnc(-c4ccc(C)cc4)n3N2C(C)=O)cc1OC,?,-14.6%,?,/,/
SMILES,Tau ThT inhib,Tau fibril FP,Tau fluor counter,Sfp inh,FBPA coupling cs
CC1(C)N(O)C(c2ccc(C(=O)O)cc2)=[N+]([O-])C1(C)C,?,-15.8%,-11.3%,?,-51.3*
CCOc1ccc(N2C(=O)NC(=O)/C(=C\c3ccc(N4CCCCC4)o3)C2=O)cc1,-3.4%,4.0%,-3.3%,-7.1%,3.4
C[C@]12CC[C@@H]3c4ccc(OC(=O)N(CCCl)CCCl)cc4CC[C@H]3[C@@H]1CC[C@@H]2O,/,/,/,-0.5%,/
COc1ccc2c(c1)c(C(=O)O)c(C)n2CC(C)C,4.2%,5.8%,-3.3%,19.2%,-4.0
CN(N=O)c1cc(O)ccc1O,11.2µM*,?,?,/,/
COc1ccc(-n2c(=O)[nH]c3ccccc3c2=O)c(OC)c1,-7.4%,4.5%,-14.7%,-12.2%,1.1
Cc1cc(C=C2C(=O)N(C)C(=O)N(C)C2=O)c(C)n1-c1ccccc1,?,?,-19.6%,-3.2%,-1.4
Cc1cccc(N2C(=O)/C(=C/c3ccc(CN(CCC#N)S(C)(=O)=O)o3)C(=O)NC2=S)c1,25.1µM*,?,-20.6%,12.6µM*,-0.8
CCCOCCN(C(=O)CCl)c1c(CC)cccc1CC,/,/,/,14.1%,-0.3
Cc1cccc(NC(=O)Cn2cc(C(=O)C3CC3)c3ccccc32)c1C,/,/,/,?,-0.5
CC(C)n1c(/C=C\[C@@H](O)C[C@@H](O)CC(=O)O)c(-c2ccc(F)cc2)c2ccccc21,/,/,/,46.5%,0.4
CCN1CCN(c2ccc([N+](=O)[O-])cc2C=C2C(=O)NC(=O)NC2=O)CC1,?,-12.0%,-3.6%,44.7µM*,-3.9
Nc1ncnc2c1ncn2[C@@H]1O[C@H](COP(=O)(O)CP(=O)(O)O)[C@@H](O)[C@H]1O,-1.8%,-9.4%,-9.8%,11.5%,/
COCCN1C(=O)NC(=O)/C(=C\c2ccc(Br)cc2)C1=O,?,?,-5.7%,50.1µM*,1.9
COc1ccc(N2C(=O)/C(=C/c3ccc(C)o3)C(=O)NC2=S)cc1,/,/,/,22.4µM*,0.8
COc1ccc(C(=O)CN2CCOCC2)cc1F,?,-3.9%,-14.6%,9.0%,0.3
